The campaign covered roughly 5,500 compounds. About 2,000 (36%) were called active. Roughly 18% stayed inconclusive and do not appear here. No stated cut-off is given here; in the data, active means normalized growth mostly below about 0.91 (no sharp cut-off); inconclusive means no clear call, values can overlap the other calls; inactive means mostly above about 0.92. The list shows a part of the results.
Assay: chemical genetic growth profiling, strain panel (AID 1159580);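 further: tested at 20 µM; growth read once vehicle control cultures reached saturation at 30 °C; 1 = growth at the plate median or of vehicle wells; lower values mean less growth of the strain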
Settings: S. cerevisiae deletion strains, growth OD

Measured: normalized growth

CNCCc1c[nH]c2ccc(O)cc12
inactive: locus YAL040C, strain CLN3, active compounds read low 1.01 | locus YCL061C, strain MRC1 (second series), active compounds read low 1.01 | locus YDR150W, strain NUM1, active compounds read low 0.994 | locus YDR363W, strain ESC2, active compounds read low 1.01 | locus YER002W, strain NOP16, active compounds read low 1.01 | locus YGR078C, strain PAC10, active compounds read low 1.02 | locus YMR307W, strain GAS1, active compounds read low 1 | locus YNL128W, strain TEP1, active compounds read low 1 | locus YNL175C, strain NOP13, active compounds read low 1.01 | locus YNL197C, strain WHI3, active compounds read low 1.02 | locus YNL224C, strain SQS1, active compounds read low 1.01 | locus YNL322C, strain KRE1, active compounds read low 1.02 | locus YOR083W, strain WHI5 (second series), active compounds read low 1.01 | locus YPL055C, strain LGE1, active compounds read low 1.01 | locus YPL241C, strain CIN2, active compounds read low 1

Source: PubChem BioAssay AID1159580 (chemical genetic matrix, 2015)
